Screens deposited in PubChem BioAssay by several laboratories.
The list is not random: actives were taken first. Their share in the collection is about 12%.
KCC2 mod: modulators of human KCC2 chloride dependent transport. AID 1456. KCC2 cells, thallium flux FluoZin-2 fluorescence. 190,000 compounds, 2.2% hits. B-score of Tl+ flux slope (higher = more flux/activation; lower = inhibition) at 10 µM;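 active = thallium flux slope and its plate-corrected score both differing from the plate sample mean at a set confidence after two filtering rounds, in either direction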;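 note: slope of fluorescence scaled to starting intensity during 10 to 20 s after thallium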
L major viab: reduces viability of Leishmania major promastigotes; inhibition, % at 10 µM; resazurin fluorescence viability; AID 1063; 200,000 compounds, 9% hits; in the data active = inhibition above about 50%;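 note: promastigotes grown with compound for 44 hours at 28 °C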
Ins promoter up: MIN6 insulin promoter up-regulation; AID 1625; z-score at 5 µM; MIN6 insulin promoter-GFP reporter, high-content imaging; stronger effect = higher value; 190,000 compounds, 0.3% hits;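 active = z-score above 3 at 5 µM with at least 500 cells counted in the well; inconclusive = wells under 500 cells, flagged as cytotoxic or low count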
Insulin prom inh: TRM-6 insulin promoter activity inhibition. TRM-6 cells (human fetal islet line), insulin promoter-eGFP reporter, imaging; reporter expression induced with tamoxifen. inhibition, % at 2 µM. 130,000 compounds, 0.9% hits. AID 1273;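 active = inhibition above the mean plus 3 SD, with well images judged a real hit on visual review, cut at about 60% in these data, passing the limit was not always enough; inconclusive = inhibition over the cutoff but images rejected on review; inactive = inhibition not above the cutoff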
ROMK mod: modulates human ROMK potassium channel activity. P48048. Tet-inducible ROMK, thallium flux fluorescence; actives lie on both sides. B-score at 10 µM. 130,000 compounds, 2% hits. AID 1918;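 active = signal ratio slope over the read window, or its plate-corrected B-score, at least 3 SD from the plate mean, either direction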;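 note: B-score of the F/F0 ratio slope over 7 to 12 s after thallium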
Target sequence (P48048 whole entry, looked up): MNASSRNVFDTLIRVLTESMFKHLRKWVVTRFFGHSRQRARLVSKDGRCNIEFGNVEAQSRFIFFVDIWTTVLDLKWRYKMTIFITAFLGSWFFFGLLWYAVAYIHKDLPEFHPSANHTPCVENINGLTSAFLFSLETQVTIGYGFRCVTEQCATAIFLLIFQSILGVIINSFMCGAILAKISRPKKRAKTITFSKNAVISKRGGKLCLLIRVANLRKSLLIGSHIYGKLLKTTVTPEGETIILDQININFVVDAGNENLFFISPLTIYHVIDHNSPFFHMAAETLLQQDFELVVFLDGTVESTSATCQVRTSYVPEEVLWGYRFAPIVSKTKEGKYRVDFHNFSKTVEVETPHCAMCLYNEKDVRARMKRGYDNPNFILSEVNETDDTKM
WT yeast gro inh: growth inhibition of WT yeast, mitochondrial fusion screen; mitochondrial fusion phenotypic screen, WT strain; inhibition, % at 10 µM; 190,000 compounds, 2.1% hits; AID 1362; in the data active = inhibition above about 58%; tested in S. cerevisiae
KCC2 sec1: confirmation of human KCC2 transport modulators | HEK293-KCC2, thallium flux, FluoZin2 fluorescence; stronger effect = higher value | normalised thallium flux (F/F0 slope) at 10 µM | AID 1713 | shares compounds with KCC2 mod | 3,700 compounds, 15% hits;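 active = thallium flux slope above the same plate's solvent-only control mean plus 3 SD; inconclusive = the two replicate wells disagree; inactive = no significant difference from solvent-only control wells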
KCC2 bumet counter: thallium flux persisting under bumetanide in KCC2 cells, counter-screen secondary assay; shares compounds with KCC2 mod; HEK293-KCC2 + bumetanide/ouabain, thallium flux FluoZin2; stronger effect = higher value; normalized thallium flux at 10 µM; 3,700 compounds, 49% hits;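 active = thallium entry rate above the same plate's blocked-transporter control wells by more than 3 SD; inconclusive = the two repeat wells disagree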;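 note: raw slope of fluorescence over initial fluorescence between 10 and 20 s after thallium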
KCC2 secondary2: confirmation of human KCC2 transport modulators. shares compounds with KCC2 mod. HEK293-KCC2, thallium flux FluoZin2 fluorescence; actives lie on both sides; F/F0 rise rate, 10–20 s post-thallium. normalized thallium flux at 10 µM. 3,700 compounds, 23% hits. AID 1715;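 active = thallium flux slope more than 3 SD above or below the plate's solvent-only control mean, mostly below; inconclusive = the two repeat wells disagreed; inactive = no significant shift from solvent-only controls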;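 note: raw slope with 0.1% DMSO as baseline and bumetanide as block control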
HEK counter1: acts in parental HEK cells, KCC2 counter-screen | shares compounds with KCC2 mod | HEK293 parental cells, thallium flux FluoZin2, ouabain; baseline-ratio fluorescence slope, 10–20 s after thallium | thallium flux rate (normalised fluorescence) at 10 µM | 3,700 compounds, 46% hits | AID 1716;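 active = thallium flux rate significantly above the same plate's solvent-only control wells, beyond their mean plus 3 SD; inconclusive = the two replicate wells gave conflicting results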
KCC2 retest ouab: confirmation of human KCC2 modulators with ouabain. shares compounds with KCC2 mod. HEK293-KCC2, thallium flux FluoZin2 fluorescence; bidirectional: low = inhibitor, high = activator. raw Tl+ flux slope (below DMSO = inhibition, above = activation) at 10 µM. 3,700 compounds, 48% hits;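 active = thallium flux slope beyond 3 SD from same-plate DMSO control mean in most replicates, usually higher, sometimes lower; inconclusive = repeat tests gave conflicting results; inactive = no significant difference from controls in most replicates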;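 note: slope of initial-normalized fluorescence between seconds 10 and 20 after thallium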
HEK counter2: parental HEK flux effect, counter-screen 2; thallium flux slope at 10 µM; shares compounds with KCC2 mod; 3,700 compounds, 33% hits; HEK293 parental, thallium flux FluoZin-2 fluorescence slope; AID 1718;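 active = thallium flux slope above the same plate's solvent-control mean plus 3 SD in both duplicate wells; inconclusive = duplicate wells that disagreed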;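 note: run without ouabain in cells lacking the KCC2 cotransporter; slope of fluorescence scaled to its starting value between 10 and 20 s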
Numbers without * were called inactive; ? = inconclusive; · = no result shown.

SMILES | KCC2 mod | L major viab | Ins promoter up | Insulin prom inh | ROMK mod | WT yeast gro inh | KCC2 sec1 | KCC2 bumet counter | KCC2 secondary2 | HEK counter1 | KCC2 retest ouab | HEK counter2
Fc1ccc(-c2nn3c(C4COc5ccccc5O4)nnc3s2)cc1 (stereo not given) | -4.55* | 2.7 | 0.04 | -6.5 | · | 16.1 | 0.00545 | 0.00452 | 0.0299 | 0.00795 | 0.0188 | 0.0109
O=C(NCCN=C1NS(=O)(=O)c2ccccc21)c1ccncc1 | 7.02* | -9.3 | · | · | -0.041 | -36.8 | 0.0109 | 0.00582 | 0.0321 | ? | 0.0222 | 0.01
Cc1ccc(-c2noc(CN3CCN(C(c4ccccc4)c4ccccc4)CC3)n2)cc1 | -0.221 | -0.7 | -0.15 | 20.6 | · | 4.3 | · | · | · | · | · | ·
COC(=O)c1sccc1NC(=S)NCc1ccc(Cl)cc1 | 160* | · | 0.76 | · | · | · | 0.07* | 0.164* | 0.0576* | ? | 0.122* | 0.0576*
S=C(Nc1ccccc1)Nc1ccccc1-n1cccc1 | 8.47* | · | -1.09 | · | · | · | 0.0138* | 0.0501* | 0.0387 | 0.0174* | ? | 0.0159*
CCCc1cc(-c2n[nH]c(=S)n2-c2cccc(C)c2)cs1 | 106* | 28.2 | 0.21 | 11.8 | 1.22 | 57.4 | 0.022* | 0.203* | 0.0401 | 0.0581* | 0.0622* | 0.0166*
Cc1nn(-c2ccc(F)cc2)c(Cl)c1/C=C(\CC(=O)O)c1nc2ccccc2s1 | -6.83* | -2.3 | · | 11.1 | · | 40.4 | 0.00881 | 0.00673 | ? | 0.00661 | 0.0133* | 0.00983
CCNC(=O)N1CCNC(=O)C1CC(=O)OC (stereo not given) | 0.578 | -5.7 | -0.49 | -1.3 | · | -9.6 | · | · | · | · | · | ·
COc1ccc(-c2nc(-c3cccc([N+](=O)[O-])c3O)cc(=O)o2)cc1OC | 0.9 | -6.4 | -0.13 | -25.8 | · | -2.5 | · | · | · | · | · | ·
CC(=O)C1=C(C)N=c2s/c(=C/c3ccc4c(c3)OCO4)c(=O)n2C1c1ccc(N(C)C)cc1 (stereo not given) | · | · | · | · | · | 10.2 | · | · | · | · | · | ·
O=C(NC(=S)Nc1cccc(C(F)(F)F)c1)c1ccc2nonc2c1 | 52.3* | · | 0.39 | · | · | · | 0.0238* | 0.121* | ? | 0.041* | 0.0628* | 0.0152*
COC(=O)c1sc(N)c(C(=O)OC)c1CSc1nnnn1C | 0.0596 | 0.7 | -1.47 | -16.1 | · | · | · | · | · | · | · | ·
N#C/C(=C\c1ccc(O)c(O)c1)C(=O)NCCCc1ccccc1 | -1.1 | 3.2 | · | -18.2 | · | 17.9 | 0.0081 | 0.00481 | 0.03 | 0.00781 | ? | 0.0117
OC(COC(c1ccccc1)c1ccccc1)CN1CCN(c2ccccn2)CC1 (stereo not given) | 0.974 | 3.9 | 0.46 | 20.0 | -1.24 | 2.2 | · | · | · | · | · | ·
Cc1cc(C)c(C)c(OCCOCCN2CCN(C)CC2)c1 | 0.0715 | -2.5 | 0.31 | 7.7 | -0.00754 | 1.4 | · | · | · | · | · | ·
S=C(Nc1ccccc1)Nc1ccc(Cl)cn1 | 5.8* | 41.4 | 0.25 | 50.0 | · | 14.2 | 0.0176 | 0.0165* | 0.0301 | 0.0105* | 0.0189 | 0.0119
O=C(CSc1nc2cc(Cl)ccc2c(=O)n1Cc1ccco1)Nc1ccc(S(=O)(=O)N2CCOCC2)cc1 | 4.36* | 44.1 | -1.15 | -76.7 | -0.328 | -8.7 | 0.00735 | 0.0141* | 0.0339 | 0.0185* | ? | 0.0152*
COc1ccc(NC(=O)N(Cc2cc3cc(C)ccc3[nH]c2=O)CC2CCCO2)cc1 (stereo not given) | 0.721 | · | -1.09 | · | 0.493 | · | · | · | · | · | · | ·
CC(C)N(C(=S)Nc1cc(S(=O)(=O)N2CCOCC2)ccc1Cl)c1ccccc1 | 0.528 | 27.8 | 0.62 | -132.3 | 0.945 | -2.0 | · | · | · | · | · | ·
O=C1CN(C(=O)COC(=O)CCC(=O)c2ccc3c(c2)OCCO3)c2ccccc2N1 | -4.37* | -2.0 | -0.69 | -9.1 | · | 14.7 | 0.00734 | 0.00501 | 0.0241* | 0.00785 | 0.0169 | 0.00996
CCOC(=O)NC(=S)Nc1ccc(OC)cc1 | 15.3* | -3.3 | -0.85 | · | 0.831 | -6.0 | 0.00779 | 0.0214* | 0.0354 | 0.0161* | ? | 0.0169*
COc1ccc(Cl)cc1C(=O)NNC(=S)NC(=O)c1cc(-c2ccc(Cl)cc2)nc2ccccc12 | 0.346 | -9.4 | 0.45 | · | 0.606 | -3.3 | · | · | · | · | · | ·
O=C(Nc1nnc(-c2cccs2)o1)c1cc(-c2ccccc2)nc2ccccc12 | 68.5* | -3.9 | 0.04 | -5.0 | -0.996 | 71.2* | 0.0163* | 0.0781* | 0.037 | 0.043* | 0.061* | 0.0149*
COCCNC(=O)CSc1ccc(Cl)cc1 | 1.17 | -2.4 | 1.61 | -71.4 | 0.0266 | 10.3 | · | · | · | · | · | ·
CC(NC(=O)CSc1n[nH]c(=O)n1C1CC1)C12CC3CC(CC(C3)C1)C2 (stereo not given) | -0.27 | 5.3 | -1.07 | 13.2 | · | -2.2 | · | · | · | · | · | ·
SMILES | KCC2 mod | L major viab | Ins promoter up | Insulin prom inh | ROMK mod | WT yeast gro inh | KCC2 sec1 | KCC2 bumet counter | KCC2 secondary2 | HEK counter1 | KCC2 retest ouab | HEK counter2
O=C(Cc1ccc(F)cc1)Oc1ccc(C(=S)N2CCCC2)cc1 | -4.08* | 13.1 | -0.16 | 17.2 | 0.0345 | -8.0 | ? | ? | 0.0222* | ? | 0.0126* | 0.0116
CC1CCCCC1NC(=S)NC(=O)c1ccccc1Br (stereo not given) | 22.4* | -5.1 | · | 0.0 | 0.963 | 8.5 | 0.0074 | 0.00967* | 0.0348 | 0.0143* | 0.0272* | 0.0152*
CCOC(=O)c1c(C)[nH]c(C(=O)COC(=O)c2cn(CC)c3nc(C)ccc3c2=O)c1C | · | · | 0.09 | · | · | · | · | · | · | · | · | ·
CCCn1c(=C(C#N)C#N)s/c(=C2\C=Cc3ccccc3N2CC)c1=O | · | 1.8 | 1.16 | 8.3 | · | 5.9 | · | · | · | · | · | ·
Cc1sc2ncnc(SCC(=O)c3ccc(O)cc3O)c2c1C | 102* | · | · | · | · | · | 0.01* | 0.087* | 0.0756* | 0.0764* | 0.0781* | 0.0552*
COc1ccc(S(=O)(=O)Nc2ccccc2C(=O)NC(C)C)cc1OC | 0.319 | -5.3 | -0.29 | -26.9 | 0.961 | 27.9 | · | · | · | · | · | ·
O=C(NC(=S)Nc1c(Cl)ccc2nsnc12)c1ccco1 | 19.1* | -6.3 | 0.18 | 23.1 | · | 0.3 | 0.0212* | 0.0674* | 0.0365 | 0.0249* | 0.0447* | 0.0149*
COc1cc(C(=O)NC(=S)NNC(=O)c2ccc3c(c2)OCO3)cc(OC)c1OC | 5.12* | · | · | · | -0.449 | · | 0.01 | 0.0128* | 0.0325 | ? | ? | 0.0107
